Data on 57 compounds can be found in ChEMBL document CHEMBL3988442, “University of Dundee, Small-Polar-MMV Screening Library” (2021).

The campaign covered roughly 69,000 compounds. About 420 (0.61%) showed an effect of 50% or more. The full list was thinned out, with strong results kept by preference.

The test deals with T1, Histidine--tRNA ligase (Leishmania infantum) (UniProt A4I591).
T1 sequence (whole entry): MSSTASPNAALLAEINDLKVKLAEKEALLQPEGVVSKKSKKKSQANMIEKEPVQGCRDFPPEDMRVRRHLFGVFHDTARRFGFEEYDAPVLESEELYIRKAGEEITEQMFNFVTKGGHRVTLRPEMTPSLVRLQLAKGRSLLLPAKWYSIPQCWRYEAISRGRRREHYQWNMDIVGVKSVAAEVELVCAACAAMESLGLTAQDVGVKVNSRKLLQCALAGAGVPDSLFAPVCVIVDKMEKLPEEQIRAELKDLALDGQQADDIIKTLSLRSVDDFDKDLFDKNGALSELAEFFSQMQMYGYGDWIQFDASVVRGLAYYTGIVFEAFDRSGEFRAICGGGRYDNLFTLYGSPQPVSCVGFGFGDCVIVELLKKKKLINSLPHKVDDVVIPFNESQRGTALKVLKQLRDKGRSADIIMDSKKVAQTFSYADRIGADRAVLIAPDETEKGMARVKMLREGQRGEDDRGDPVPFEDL
Briefly: Leishmania infantum Histidine tRNA synthetase (LdHisRS). It is filed as functional. On the set-up: scale not given: in the data most compounds retested in dose-response had high values. The following applies: 30 µM.
`COCCn1ccc(NC(=O)Nc2ccccn2)n1`: the Percent Effect was determined as 13.2%. With `CCCN(CCC)C(=O)c1cnn(C)c1C` the figure was -4%; with `Cn1cc(C(=O)N[C@@H]2CN(Cc3cccnc3)[C@@H]3CCCO[C@@H]32)cn1`, 22.9%; with `Cc1cc(N2CCC(O)CC2)nc(C2CCCN2C)n1` (configuration not stated), 54.9%. With `CC(=O)N1[C@H](CN(C)C)C[C@@H]2CN(c3ncc(F)cn3)CC[C@@H]21`, the Percent Effect stood at 14.5%. Turning to `Cc1nc([C@@H]2C[C@@H]3CCN(C(=O)c4ccnnc4)C[C@H]3O2)sc1C`, the Percent Effect amounted to 18.4%.

Take `CC(C)CC(=O)N1C[C@@H]2CCN(c3ncccn3)C[C@@H]2C1`: the Percent Effect came out at 17.1%. To `Cc1ccccc1CC(C)(C)NC(=O)CCOc1cccc(C(N)=O)c1` belongs 1.3%; to `COCc1nc2cc(NCc3ccc(CO)o3)ccc2o1`, 86.6%. `CC(=O)Cc1c(C)nn(-c2cncc(C(N)=O)c2)c1C`: the Percent Effect stood at 16.5%.

`CCn1nc2c(cc1=O)CN(Cc1nc(-c3ccco3)no1)CC2`: the Percent Effect came out at 33%. With `CC(C)N(C)C[C@H]1OC[C@@H]2CCN(Cc3cccc(C#N)c3)C[C@@H]21` the figure was 10%; with `FC(F)(F)c1cccc(C2(CNCc3cc[nH]c3)CCOCC2)c1`, 12.7%. With `CN1[C@H]2CC[C@@H]1CN(C(=O)c1sccc1S(N)(=O)=O)CC2` the figure was -12.7%; with `COc1ccccc1N1CCC(CNCc2cccc(OC)c2OC)C1` (configuration not stated), 59.5%. To `CC(=O)N1CC[C@H]2OCC[C@@H](C(=O)NCc3ccco3)[C@@H]2C1` belongs 10.1%. As to `c1ccc(-n2cc(CNCC3CCCN3c3cccnn3)nn2)cc1` (configuration not stated), the Percent Effect is 6.14%. For `Cc1cc(C(=O)NCC(C)C)c2c(C3CCCN3)noc2n1` (configuration not stated), the Percent Effect was 4.14%.

Turning to `CC(C)C(=O)N1CCN(C(=O)c2cc(Cl)no2)[C@H]2CS(=O)(=O)C[C@H]21`, the Percent Effect is 1.61%.

For the compound `O[C@@]1(CN2CCN(Cc3ccncc3)CC2)CCCN2CCCC[C@@H]21`, the Percent Effect came to 20%.

Consider `Nc1cc(N2CCCC(COc3ccc(F)cc3)C2)nc(N)n1` (configuration not stated), for which the Percent Effect is 24.1%.

For `COCC(=O)N1CC[C@H]2O[C@@H](C)C[C@H]2C1`, the Percent Effect amounted to 12%.

`CCC(C)C(=O)Nc1ccc2oc(=O)n(CCN(C)C)c2c1` (configuration not stated): the Percent Effect was found to be 27.7%. With `CC(C)c1cc(N2CCC(C(C)N3CCCC3)CC2)n2nccc2n1` (configuration not stated) the figure was 69.4%; with `NCC1Cc2cc(Oc3cc(F)c(CN4CCCC4)c(F)c3)ccc2O1` (configuration not stated), 57.5%; with `Cc1ccc(C(=O)N2CCO[C@H]3[C@H](OCc4ccccn4)CC[C@@H]32)o1`, 19.3%.

Turning to `COc1ccccc1N1CCC(NCc2c(C)noc2C)C1` (configuration not stated), the Percent Effect was 7.14%. To `O=C(c1ccccn1)N1CC[C@H]2C(=O)N(c3ccsc3)CCO[C@H]2C1` belongs 18%; to `Cc1c(-c2cnn(C)c2)nc(N)c(C#N)c1-c1ccc(CO)o1`, 19.7%.

With `CNc1cc(-c2ccc(COCCN)cc2)c2cc[nH]c2n1`, the Percent Effect turned out to be 20.5%.

As for `CCNC(=O)N1CC[C@H]2CC(=O)N(CC(N)=O)CC[C@H]2C1`, the Percent Effect was found to be 11.1%.

For `COc1cnc(N2CCN(C)CC2)nc1-c1ccnn1C`, the Percent Effect turned out to be 13.7%. With `COCc1nc(CNc2cccc(-c3csc(C)n3)c2)cs1` the figure was -6.67%. For the compound `Cc1ccc(OCCC(=O)NC2CC(=O)N(C)C2)cc1C` (configuration not stated), the Percent Effect was 12.7%.

For `NC(=O)c1cnc2n1CCN(C(=O)c1ccc(-c3cc[nH]n3)cc1)C2`, the Percent Effect came to 14.9%. For `Cc1cc(C(=O)N2C[C@@H]3CCCO[C@@H]3[C@H](N(C)C(C)C)C2)c(C)[nH]1`, the Percent Effect is 11.5%. To `Cn1cccc1C(=O)N[C@@H]1CN(Cc2cccs2)[C@@H]2COC[C@@H]21` belongs 5.71%; to `Cc1n[nH]c(C)c1-c1c(C#N)c(N)nc2c1CCc1[nH]ccc1-2`, 108%; to `Cc1cccc(C(=O)N2CCn3cnc(COCC4CC4)c3C2)c1`, 34.5%. To `FC1(F)CCN(Cc2cccnc2)CC12CCN(c1ccccn1)C2` (configuration not stated) belongs 19.6%; to `O=C(NCCCC(=O)N1CCN(CC2CC2)c2ccccc21)C1CC1`, 11.8%. To `CNc1nc2c(s1)C(c1c(F)cccc1Cl)CC(=O)N2` (configuration not stated) belongs 120%. With `CCCOCC1CCN(C(=O)Cn2cccc(OC)c2=O)C1` (configuration not stated), the Percent Effect worked out at 97.4%. To `COC[C@@]12CCO[C@@H]1CCN(C(=O)CCc1ccccc1Cl)C2` belongs 12.9%. Turning to `O=C(CN1CCc2cncnc2C1)NCCOc1ccccc1`, the Percent Effect turned out to be 50%. In the case of `NC(=O)CN1C(=O)CO[C@H]2CN(Cc3ccc(Cl)cc3)C[C@H]21`, the Percent Effect amounted to 10.8%. With `CC(=O)N1C[C@@H]2CN(S(=O)(=O)C3CC3)CCO[C@@H]2C1` the figure was 10%; with `CCS(=O)(=O)NC[C@]12COC[C@H]1CN(CCc1ccccc1)C2`, 2.63%; with `CN(C)C(=O)[C@H]1C[C@@H]2CCN(C3CCOCC3)C[C@@H]2O1`, 11.1%. With `CN(Cc1ccco1)[C@@H]1CN(Cc2cccs2)C[C@@H]2CCCO[C@@H]21` the figure was 5.46%. With `Cc1ccncc1C(=O)N1CC[C@@]2(O)CCN(C3CCCCC3)C[C@H]2C1` the figure was 14.5%; with `CN(CCCOc1ccccc1Cl)C(=O)CN1C[C@@H]2CC[C@H](CC1=O)N2`, 17.7%; with `NC(=O)CN1CCN(CC2CC2)c2ccccc21`, 56.2%. For `COc1cccn(Cc2nnc(-c3cccnc3)o2)c1=O`, the Percent Effect worked out at 39.3%. With `Cc1cnc(N2CC[C@@]3(O)CCCC[C@H]3C2)nc1-c1ccnn1C` the figure was -3.33%; with `CCCn1nccc1C(=O)N1CCN(C(=O)C2CC2)[C@@H]2CS(=O)(=O)C[C@@H]21`, 0%; with `COCC(=O)N1C[C@H]2CNC[C@@]2(C(=O)NCc2snnc2C)C1`, 18.6%.
